Measured values: paper PMC12136788
Substitutions are numbered along the chain they refer to. Whole data set: some 24,000 sequences, median “enrichment r” near 0.99, cut for the highest 2% near 3.7. For the sample, the highest values were picked, then their nearest neighbours and some sequences at random.

B1: chr14:23562722:23562723:-_ENSG00000100813_ENST00000605057|hu_mus|FALSE|FALSE (ssRNA)
RNA: GGGAGUUCUACAGUCCGACGAUCUGGCUCAUUUCCUCCCCGAUCUGUGAAUUUGGCUGGAAUGCAGCAUGGGGUGUUGAGUGUUUUUGUAAAUUUUCUAGCAUUAGAGCCCCUUUGAGCCGCUUGACCAGGGCACUCUUCUGCCAACAGAGGAUUGAGCAUCA
B2: 107524198_107526941_663_CDS_ENSMUSG00000028613_ENSMUST00000106731|mouse|control|control (ssRNA)
RNA: GGGAGUUCUACAGUCCGACGAUCGGGAUGAGGCGCGAGUAGUCCCGCUUCACCAGGUCUAUCCUCCGCACCUCGUGUCGGUUCGUGAAGAUCAGAGAUGGGCUCUUGCCGGCUACAGCUUUGCAGUUCUUGGUCAGUGUAUCCCAACAGAGGAUUGAGCAUCA
B3: chr11:72497679:72497680:+_ENSMUSG00000020794_ENSMUST00000021148|mus_mus|motif|central (ssRNA)
RNA: GGGAGUUCUACAGUCCGACGAUCUAUUGCUACAUCCAAUCCAAGAGAUGGGUGAAUCAUAGUACAAAAAGGACAAAGCACCGGGUGAUGACCCCUCCUCUGAAGUCAUCGUGAAAAACUCAAGUAAUUUACUAGUAUUUCAGUCAACAGAGGAUUGAGCAUCA
B4: chr10:35314101:35314102:-_ENSG00000108094_ENST00000537177|hu_mus|motif|central (ssRNA)
RNA: GGGAGUUCUACAGUCCGACGAUCUUCACCUGUACAGAGAUAAUGCAACCAUGUCAGCUUCCGUCCACUGAAAUGCUGGCGGUAAAACAAUUCAAACAUCUGUACACUUUUCUCUAGCUCUUGGGGAAUUGCAAAUGUAGAUGACAACAGAGGAUUGAGCAUCA
B5: chr2:203071915:203071916:-_ENSG00000116030_ENST00000392246|hu_hu|motif|central (ssRNA)
RNA: GGGAGUUCUACAGUCCGACGAUCCAAAGAGAUGGGGUGCCAGUUUUCAAUUCCGUUUUGAACACCACAUUACAAAAGAACGGUUUUUAAAAAUAAAAAAGGAUUGAGGGAAAAGAAAAAAAAUAAAAAGAAUAUCUAAACUGUCAACAGAGGAUUGAGCAUCA
B6: chr2:203071830:203071831:-_ENSG00000116030_ENST00000392246|hu_hu|FALSE|FALSE (ssRNA)
RNA: GGGAGUUCUACAGUCCGACGAUCAGGGGACUGAGGCUUGAUCACCAAAAAUCAGCACAAUGAAAACAAACAAUAAUGAAUAAUGAGCACUAGAAUUCAAAUUACCAGAUGUUUCAAAGAGAUGGGGUGCCAGUUUUCAAUUCCCAACAGAGGAUUGAGCAUCA
B7: chr10:22825647:22825648:-_ENSG00000150867_ENST00000376573|hu_hu|FALSE|FALSE (ssRNA)
RNA: GGGAGUUCUACAGUCCGACGAUCUCAUCAUUAUUAUCUUCAUUAUUCUGAAUACUGUCUCACAUCUUUCAACUCCAAAAAAAAAAAAAAAAAAAAAAAACUGAUCCACAGUUUGUUGUGUGAUGCCAACACGGUGCCUGACAUCAACAGAGGAUUGAGCAUCA
B8: chr5:180275300:180275301:-_ENSG00000196670_ENST00000512132|hu_hu|FALSE|FALSE (ssRNA)
RNA: GGGAGUUCUACAGUCCGACGAUCUCAUCAUCACUGCCCCCUCCCAAACCAAUUACAUCAAGUUUAUACUUAAAGACCACUAAUAUUAAAUAAAUUUAUAUUCCCUGAAACCUAUCCUCCCUGAAUUUGCCUGUUGGAGGCCCUCAACAGAGGAUUGAGCAUCA
B9: chr19:60013232:60013233:-_ENSMUSG00000040022_ENSMUST00000171986|mus_hu|FALSE|FALSE (ssRNA)
RNA: GGGAGUUCUACAGUCCGACGAUCCUUAUCUUUUAACUUUGCAAAAGGAGAUCUGGUUUUGUCCUUCAUUGAUAAGUCAAACAUACUUGCGGUCAUAUUGUUCCUCAUAAACUGAAUAUUGACCUUUAUCUCACCCCUGUUUUUCAACAGAGGAUUGAGCAUCA
B10: chrX:153994619:153994620:+_ENSG00000130826_ENST00000369550|hu_mus|FALSE|FALSE (ssRNA)
RNA: GGGAGUUCUACAGUCCGACGAUCUCCAACAUACUCUUUGCCUGCACUCUGUUGUGAUUUCACCAAACGAGUGGCUCGUUCAAUGCACACAAUUAAACAACCAGUCACUUUGGGAUCUAGUGUGCCACUGUGGCCAGUCUUCUCCAACAGAGGAUUGAGCAUCA
B11: chr9:88635815:88635816:+_ENSG00000135040_ENST00000361671|hu_hu|FALSE|FALSE (ssRNA)
RNA: GGGAGUUCUACAGUCCGACGAUCUCCUCCUGCCAAUAACUUCAUAACCACAAAGUUGGGUUUGGCAACCUUUAAAAUUCUAUUAACCUCAUGGUCCGGGUUAGGAAUAUUUUCCAAUAUCAUUUUUGCCUGUUGAAAGUGCUUCAACAGAGGAUUGAGCAUCA
B12: chr2:203071915:203071916:-_ENSG00000116030_ENST00000392246|hu_hu|FALSE|FALSE (ssRNA)
RNA: B5 RNA with G81U, G82A
B13: chr18:43482294:43482295:-_ENSMUSG00000024501_ENSMUST00000121805|mus_mus|FALSE|FALSE (ssRNA)
RNA: GGGAGUUCUACAGUCCGACGAUCUGACAGAGUUUUGCCUAGCAUUUGAGAGGCCCUGGACUCAAUUGUCCAGCUCUACAAAAUGAAAUAAACAGAAAUUCCCCACCUCAAAAAAAAAAAACAACAACAACAACAACAAAAAACCAACAGAGGAUUGAGCAUCA
B14: chr7:17500836:17500837:-_ENSMUSG00000019370_ENSMUST00000019514|mus_mus|FALSE|FALSE (ssRNA)
RNA: GGGAGUUCUACAGUCCGACGAUCUGAACUGAACACAAUAUUGCCCGGUUUGUUUGUUUGUUUAAAAAAAAAAAAAAAAAAGGAAAAACAAAAAACCAAAAUAAAACCCCGAAACAUUCCGCAAAGUCCACAGCCUCACGCCUACAACAGAGGAUUGAGCAUCA
B15: chr6:74304526:74304527:-_ENSG00000119899_ENST00000355773|hu_hu|motif|central (ssRNA)
RNA: GGGAGUUCUACAGUCCGACGAUCUAAUUAAGCAAAGGUAUCAGGAGGUCUGUUUCAGCUCAUUCCCUUUAGUAUGGCCCGGAAAAAUCAACAGAACUGUCCUACUUCAUGUUGCCCGACUAGCAGGCAGGUAUGUGAACCUAACAACAGAGGAUUGAGCAUCA
B16: 6859137_6859426_438_3pUTR_ENSG00000089693_ENST00000435120|human|control|control (ssRNA)
RNA: GGGAGUUCUACAGUCCGACGAUCGUCUGAAUCCCGAACAGUCCUCCGUGUCUCCCGGAUCCCGCCUGGUGCCGAGCGCAUCUCUGAUGUCUCUUGGUAGACCUUGGGGGCACCAUCACCCGUAUUGGAGUAGGAGAUGACAGUCAACAGAGGAUUGAGCAUCA
B17: chr18:35731670:35731671:+_ENSMUSG00000037236_ENSMUST00000166793|perfect_dup|motif|central (ssRNA)
RNA: GGGAGUUCUACAGUCCGACGAUCUGACCCUGUGAAUCCCUACCGAGAGAUGACUGCUGGAAUGACUUGGACAUUGUAGAACGGUCUCUUGUCUAUUUUAUAGAUCAAAAAAAAAAAAAAAAGUUUUAAAAGAUGGCCAAAAAGCAACAGAGGAUUGAGCAUCA
B18: chr1:39494564:39494565:+_ENSG00000168653_ENST00000372967|hu_hu|hu_hu_hu_mus_True|28_78 (ssRNA)
RNA: GGGAGUUCUACAGUCCGACGAUCAUGCAUUCGCCUCAUCGUUUUGUACCGAAGCAAACACUCUACGAAGUCAUCGAACUCUAUCUUGCACUCCUUUUUCGCCCGGGUAUAACCGAUCCCGUGUGCACACUCUAUCCACUCUUUCAACAGAGGAUUGAGCAUCA
B19: chr7:44244176:44244177:+_ENSG00000106636_ENST00000223369|hu_mus|hu_hu_hu_mus_False|48_48 (ssRNA)
RNA: GGGAGUUCUACAGUCCGACGAUCACUGUCGCUCCGGACGUAGACAUGGCAAAGAUACUCUUGUUCUUUGACAGAAGCUCUGCUGCCUUUCGAUGAGCGUUCCACAAUCAGUUGACUUGUAAAGGUCAUGAAUUCCUGCACACUCAACAGAGGAUUGAGCAUCA
B20: chr2:157388114:157388115:+_ENSMUSG00000067786_ENSMUST00000109526|mus_mus|motif|central (ssRNA)
RNA: GGGAGUUCUACAGUCCGACGAUCUUGGUGGAGGUGGUCCCUGUCUCCAGGAGCUUACAAUCUAGCUGGGGAGACACGGCGGAUGCACACUUAAACCAGUACAAUUAGCGACUACCACAAUAUUGACCACAACUGCUGCGUGAGCAACAGAGGAUUGAGCAUCA
B21: chr1:185089287:185089288:-_ENSG00000121486_ENST00000367506|hu_hu|FALSE|FALSE (ssRNA)
RNA: GGGAGUUCUACAGUCCGACGAUCUGACUGGACAUGGCUUUCUGACUGUCCUCCAGUGUAGGUGGGGGUGCUGUACUUUAAAAGGAUAGAUUUAAACUGCAUCAGAGGUGCAUCUGUGCGUACACCCAUUGGGUCAAAAUGAGUCAACAGAGGAUUGAGCAUCA
B22: 13689013_13692640_988_3pUTR_ENSMUSG00000022684_ENSMUST00000023365|mouse|control|control (ssRNA)
RNA: GGGAGUUCUACAGUCCGACGAUCCACUCCCAGGGCUCUCACACGCUCCAGCUCCGUGAGGAUGACCCUUCUGUGGCUACUGUUCUCUAUGGUAUAAGGUGCCCUGGAAAACUCUUCUUCUGUCAAAGUUAAAAGCAACCUUCCCAACAGAGGAUUGAGCAUCA
B23: 158551514_158564203_814_3pUTR_ENSG00000122335_ENST00000367104|human|control|control (ssRNA)
RNA: GGGAGUUCUACAGUCCGACGAUCCACCCUUCUGAGCAGCUAGACUCUGACUGCUUUCACUAAGAGCCAAAGAUGUAAAAUACUGGAUACACUCAUCUAGCUCUGUUUGAGGUAAGGAAGCCAGCAACUGUCUGAGCUCUUCUUCAACAGAGGAUUGAGCAUCA
B24: chr2:120842339:120842340:+_ENSMUSG00000023572_ENSMUST00000060455|mus_mus|FALSE|FALSE (ssRNA)
RNA: GGGAGUUCUACAGUCCGACGAUCCUUAAGGACAGAGGCUGCCUUUCUAUCGAGCAAACACCCUGUCAAAGCUCCACUUCUAAAAGCAGACGUUAAAAAAACUUAAAAAAUAAAUAGGUAAAGCAGACACUGGAUCGUGGGUGUCAACAGAGGAUUGAGCAUCA
B25: 104620154_104620274_4085_CDS_ENSMUSG00000074994_ENSMUST00000117237|mouse|control|control (ssRNA)
RNA: GGGAGUUCUACAGUCCGACGAUCACCUCCACUUUCAAUAUUUUCCUCAUCUGUAAAACCUUCUAUUGCAACUGUGUCCUGUCCUUUUGCCAACUGGUCUGAAGGAAGACUAUCAAGUUCGAUGGCUGUGGGGGAUUCUGUGGACAACAGAGGAUUGAGCAUCA
B26: chr2:120842339:120842340:+_ENSMUSG00000023572_ENSMUST00000060455|mus_mus|motif|central (ssRNA)
RNA: B24 RNA with U80G, A81G

biological target: T1, UNK ZnF1-3 (human, UniProt Q9C0B0 31-174); experiment: nsRBNS (natural sequence RNA bind-n-seq); RBNS binding buffer (assumed for nsRBNS): 25 mM Tris pH 7.5, 150 mM KCl, 3 mM MgCl2, 0.01% Triton X-100, 500 ug/ml BSA, 20 U/ml SUPERase-In, 4 C; UNK is unkempt and MSI1 is Musashi-1; names of the RNAs are library labels; protein concentration not given here; high values mean tight binding
T1 sequence: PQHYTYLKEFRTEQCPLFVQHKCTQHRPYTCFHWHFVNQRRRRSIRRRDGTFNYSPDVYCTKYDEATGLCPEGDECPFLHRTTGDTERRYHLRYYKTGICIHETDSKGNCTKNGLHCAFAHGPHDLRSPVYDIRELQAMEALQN

Row | Binder | binding signal [enrichment R]
1 | B1 | 0.906
2 | B2 | 0.464
3 | B3 | 0.978
4 | B4 | 0.886
5 | B5 | 20.1
6 | B6 | 3.55
7 | B7 | 5.07
8 | B8 | 3.55
9 | B9 | 0.548
10 | B10 | 0.751
11 | B11 | 1.04
12 | B12 | 32.1
13 | B13 | 3.06
14 | B14 | 6.58
15 | B15 | 0.917
16 | B16 | 0.67
17 | B17 | 3.64
18 | B18 | 0.645
19 | B19 | 0.634
20 | B20 | 1.28
21 | B21 | 0.951
22 | B22 | 0.702
23 | B23 | 0.91
24 | B24 | 5.28
25 | B25 | 0.848
26 | B26 | 3.71
